“And” between values parts separate entries of the source, which are not always exact repeats. Equal values may be shown once. More than one record can exist for a structure, and the calls need not agree. The source made the active and inactive calls. How the source made its calls: active means hit-call score of the fitted dose curve at least 0.9, where 1 is the maximum; inactive means score below 0.9.
read-out: Lipase C (LIPC), LIPC (gene 3990); assay: LTEA_HepaRG_LIPC: Life Technologies and Expression Analysis (LTEA) Assay for Lipase C (LIPC) using HepaRG (AID 2283514); details: mRNA level, 48 h; actives raise or lower the signal
Experimental: LTEA_HepaRG is a cell based, multiplexed-readout assay that uses HepaRG, a human liver cell line, with measurements taken at 48 hours after chemical dosing on a 96-well plate.LTEA_HepaRG_LIPC is one of 102 assay component(s) measured in the LTEA HepaRG cell culture assay. It is a marker of Steatosis.Data from the assay component LTEA_HepaRG_LIPC was analyzed into 1 endpoint. This assay endpoint, LTEA_HepaRG_LIPC, was analyzed with bidirectional fitting relative to DMSO as the negative control and baseline of activity. Using a type of inducible reporter, measures of mRNA induction for gain or loss-of-signal activity can be used to understand regulation of transcription factor activity. To generalize the intended target to other relatable targets, this assay endpoint is annotated to the esterase intended target family, where the subfamily is lipase.
A total of 1060 chemcials from the ToxCast library were tested in eight-point concentration-response experiments. Cell culture and cytotoxicity assays were conducted at Thermo Fisher Scientific's Custom Services facility (Madison, WI). A single lot of human HepaRG cells (Thermo Fisher Scientific, Frederick, MD) was used for the cell culture experiments. 96-well format collagen type I coated plates of human HepaRG cells were prepared using established methods. Briefly, cryopreserved HepaRG cells were thawed, plated at a density of approximately 100,000 cells/well in HepaRG Thaw, Plate, and General Purpose media (HPRG770, Thermo Fisher Scientific), and incubated for 48 hours. 0.5% DMSO was selected as vehicle control to balance the requisite need of DMSO in HepaRG cultures to maintain differentiation (for example, baseline metabolism, proportions of hepatocytes vs. cholangiocytes), while enabling further hepatic receptor pathway activation (for example, PXR and CAR) in response to chemical exposure. 48 hours after plating, the culture medium was replaced with HepaRG Serum-Free Incudtion Media. Cells were exposed to each test chemical in duplicate and maintained in CO2 incubators for another 48 hours. Chemical plates were thawed to room temperature and 200x concentrations of treatment groups were prepared. 8-point conentration-reponse curves were made with the highest exposure at 100 uM, followed by half-log dilutions, all in 0.5% DMSO. Each test plate contained variouse controls, induction positive controls (1mM phenobarbital), cytotoxicity positive controls ([…] aflatoxin B1), vehicle controls (0.5% DMSO), and total lysis controls (0.5% DMSO). Cell morphology images were taken using an Essen IncuCyte FLR automated microscope, with six 96-well plates imaged in about 24 minutes. Images were captured and exported and JPEG files. Spent culture media was transfered to black-well plates for the LDH assay, and remaining media was sorted at -80 C for later use. Cells were treated with RLT buffer and frozen until shipped for gene expression analysis. Total RNA was isolated from the cell suspension in 75 uL of Buffer RLT (Qiagen, Germantown, MD 20874) by Quintiles/Expression Analysis (Durham, NC) using a custom isolation procedure. Total RNA from each plate well was transferred to a preamplification plate. Fluidigm's 96.96 Dynamic ArrayTM (Fluidigm, Amsterdam, the Netherlands) technology was used for gene expression analyses by quantitative reverse transcription polymerase chain reaction (qRT-PCR, performed by Quintiles/Expression Analysis, Durham, NC)89. Standard TaqManTM Assays (Applied Biosystems/ThermoFisher Scientific, Foster City, CA) were used to assess the expression of 93 genes selected based on their selectivity and sensitivity to important hepatic receptors known to be modulated by environmental chemicals; importance in human hepatocyte functionality; and hepatotoxicity. […]

Row | SMILES | outcome | AC50
1 | Oc1ccccc1-c1ccccc1 | inactive | 
2 | CC1=C(C(=O)Nc2ccccc2)SCCO1 |  | 39.5 µM (active)
3 | Cc1cc(Cl)ccc1OCC(=O)O | inactive | 
4 | CON(C)C(=O)Nc1ccc(Cl)c(Cl)c1 |  | 31.6 µM (active)
5 | C=CCC1=C(C)C(OC(=O)C2C(C=C(C)C)C2(C)C)CC1=O (stereo not given) | inactive | 84 µM (active)
6 | CCCN(CCC)c1c([N+](=O)[O-])cc(S(N)(=O)=O)cc1[N+](=O)[O-] | inactive | 
7 | CN(C)C(=S)SSC(=S)N(C)C | inactive | 
8 | O=C(O)c1nc(Cl)ccc1Cl | inactive | 
9 | CC1COC(Cn2cncn2)(c2ccc(Oc3ccc(Cl)cc3)cc2Cl)O1 (stereo not given) |  | 12 µM (active)
10 | N#Cc1cc(Br)c(O)c(Br)c1 |  | 23.5 µM (active)
11 | Fc1ccc(Oc2ccnc3cc(Cl)cc(Cl)c23)cc1 |  | 78.8 µM (active)
12 | CNC(=S)S | inactive | 
13 | Cc1c(F)c(F)c(COC(=O)C2C(/C=C(\Cl)C(F)(F)F)C2(C)C)c(F)c1F (stereo not given) | inactive | 
14 | COC(=O)c1ccccc1C(=O)OC | inactive | 
15 | C=CC1(C)OC(=O)N(c2cc(Cl)cc(Cl)c2)C1=O (stereo not given) | inactive | 
16 | N#Cc1nn(-c2c(Cl)cc(C(F)(F)F)cc2Cl)c(N)c1S(=O)C(F)(F)F (stereo not given) |  | 42.6 µM (active)
17 | CCOP(=S)(OCC)SCn1c(=O)oc2cc(Cl)ccc21 | inactive | 
18 | CCCCNC(=O)n1c(NC(=O)OC)nc2ccccc21 | inactive | 
19 | CCOC(=O)CC(SP(=S)(OC)OC)C(=O)OCC (stereo not given) | inactive | 
20 | CCOc1cc(Oc2ccc(C(F)(F)F)cc2Cl)ccc1[N+](=O)[O-] |  | 34.9 µM (active)

Row | SMILES | outcome | AC50
21 | COc1cnc(OC)n2nc(NS(=O)(=O)c3c(OCC(F)F)cccc3C(F)(F)F)nc12 | inactive | 
22 | CCNc1nc(Cl)nc(NCC)n1 | inactive | 
23 | CC(C)Oc1cc(-n2nc(C(C)(C)C)oc2=O)c(Cl)cc1Cl |  | 50 µM (active)
24 | CCCC1COC(Cn2cncn2)(c2ccc(Cl)cc2Cl)O1 (stereo not given) |  | 35.8 µM (active)
25 | CC(C)C1(C)N=C(c2nc3ccccc3cc2C(=O)O)NC1=O (stereo not given) | inactive | 
26 | CC(C)(C)c1ccc(CSc2cnn(C(C)(C)C)c(=O)c2Cl)cc1 |  | 2.82 µM (active)
27 | OC(c1ccc(Cl)cc1)(c1cncnc1)c1ccccc1Cl (stereo not given) |  | 85.7 µM (active)
28 | CCCCNC(=O)OCC#CI | inactive | 
29 | CO/C=C(/C(=O)OC)c1ccccc1Oc1cc(Oc2ccccc2C#N)ncn1 |  | 80.8 µM (active) and 75.3 µM (active) and 71.2 µM (active)
30 | COc1nc(NC(C)C)nc(NC(C)C)n1 | inactive | 
31 | COP(N)(=O)SC (stereo not given) | inactive | 
32 | C=CCC1=C(C)[C@@H](OC(=O)[C@@H]2[C@@H](C=C(C)C)C2(C)C)CC1=O |  | 81.5 µM (active)
33 | COP(=S)(OC)Oc1nc(Cl)c(Cl)cc1Cl | inactive | 
34 | O=C(Nc1ccccc1)Nc1ccnc(Cl)c1 |  | 24 µM (active)
35 | CNC(=O)ON=CC(C)(C)SC | inactive | 
36 | CCc1nn(C)c(C(=O)NCc2ccc(C(C)(C)C)cc2)c1Cl |  | 0.58 µM (active)
37 | CS/C(C)=N/OC(=O)N(C)SN(C)C(=O)O/N=C(\C)SC | inactive | 
38 | O=C(O)COc1nc(Cl)c(Cl)cc1Cl | inactive | 
39 | COC(=O)C(C)Oc1ccc(Oc2ccc(Cl)cc2Cl)cc1 (stereo not given) | inactive | 

Source: PubChem BioAssay (EPA / NIEHS)
